Results from PubChem BioAssay AID687014 (The Scripps Research Institute Molecular Screening Center, 2013).
Among all 370,000 compounds or so, about 6,800 (1.8%) were called active.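 The calls were made as follows: active = activation above a cutoff set at the mean of all screened compounds plus 3 SD (cut at about 10% in these data); inactive = the rest.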 For the sample, actives were picked, then their nearest neighbours and some compounds at random.

The compounds below were run on Nuclear hormone receptor DAF-12 (Heterodera glycines), GAL4 fusion (assay: H. glycines DAF-12 receptor agonists, primary screen, cell-based, luminescence, HEK293, GAL4 fusion, UAS-luciferase (AID 687014;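 also: 0% = DMSO wells and 100% = sodium butyrate wells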)). Conditions: HEK293 GAL4-hgDAF12 UAS-luciferase reporter, agonist luminescence; at 6.8 µM; active compounds read high; normalized to butyrate control.

| SMILES | activation |
| --- | --- |
| CCN1C(=O)[C@@H]2[C@@H](c3ccc(-c4cccc(Cl)c4)cc3)N3CCC[C@@]3(C(=O)OC)[C@@H]2C1=O | -0.28% (inactive) |
| COc1cccc(-c2cc3nc(NCCOc4ccccc4Cl)n(C)c(=O)c3s2)c1 | 0.22% (inactive) |
| C/C(=N\OC(=O)c1ccccc1)c1c(C)nc2cc(C)ccn12 | 1.13% (inactive) |
| COc1ccccc1/C=N/N1CCN(Cc2ccccc2Cl)CC1 | 3.82% (inactive) |
| COC(=O)[C@]12C[C@H](CC(=O)NCc3ccccc3)C(=O)N(CCc3ccc(OC)c(OC)c3)C1=C[C@H](C(C)(C)C)O[C@@H]2C | 0.98% (inactive) |
| CC(C)CNS(=O)(=O)CC1NCCc2ccccc21 (stereo not drawn) | -0.34% (inactive) |
| COC(=O)[C@]12C[C@H](CC(=O)NCCCCc3ccccc3)C(=O)N(Cc3ccc4c(c3)OCO4)C1=C[C@H](C(C)(C)C)O[C@@H]2C | 0.98% (inactive) |
| Brc1ccc(C2CC(c3ccccc3)=Nc3ccccc3N2)cc1 (stereo not drawn) | 17.3% (active) |
| COc1ccc2cc(CCl)c(Cl)nc2c1 | 5.31% (inactive) |
| COc1ccc(-c2onc(C)c2-c2ccc3c(c2)OCCO3)c(O)c1 | -2.49% (inactive) |
| CC(=O)c1ccc(N2Cc3ccccc3C2)cc1 | 12.2% (active) |
| Cc1ccc(NC(=O)c2sccc2C)cc1[N+](=O)[O-] | 14.2% (active) |
| COc1ccc(C(=O)NCCSc2ccccc2C)cc1 | 12.8% (active) |
| Cc1ccc(N2C(=O)c3ccccc3C2(O)c2ncc[nH]2)cc1 (stereo not drawn) | 0.14% (inactive) |
| Cc1ccc(-n2c(SCC(=O)Nc3ccc(S(=O)(=O)Nc4nccs4)cc3)nnc2-c2ccncc2)cc1 | -0.9% (inactive) |
| COc1cc(/C=C/C(=O)n2cnc3ccccc32)cc(OC)c1OC | -6.48% (inactive) |
| O=C(CSC1CC(=O)N(CCc2ccccc2)C1=O)Nc1ccc(Cl)cc1 (stereo not drawn) | 3.22% (inactive) |
| CNCC(O)CN1CCN(c2ccccc2OC)CC1 (stereo not drawn) | -4.94% (inactive) |
| O=[N+]([O-])c1ccc2c(c1)C(O)n1nc(-c3ccccc3)nc1S2 (stereo not drawn) | -1.58% (inactive) |
| CCOC(=O)c1c(C)[nH]c(C2=NNC(=NC(C)COC)SC2)c1C (stereo not drawn) | 12.9% (active) |

| SMILES | activation |
| --- | --- |
| CC(=O)N1CC2(C)CN(C(C)=O)CC(C)(C1)C2=O | 1.11% (inactive) |
| CCCC(=O)NC(=S)Nc1ccc(CN2CCOCC2)cc1 | 0% (inactive) |
| C=CCn1c(SCC(N)=O)nnc1-c1ccccc1OC | -1.84% (inactive) |
| Cc1c(Cl)cccc1NC(=S)NCC(O)c1ccccc1 (stereo not drawn) | 0.77% (inactive) |
| O=C(O)c1ccc2c(c1)C(=O)N(c1ccc(/C=C/C(=O)c3ccccc3)cc1)C2=O | 14.1% (active) |
| COC(=O)C(NC(C)=O)(Nc1nc2c(s1)CCCC2)C(F)(F)F (stereo not drawn) | -0.75% (inactive) |
| CCOC(=O)c1c(NC(C)=O)sc2c(O)c(Br)ccc12 | 1.29% (inactive) |
| Clc1ccc(Nc2nc(-c3cccs3)cs2)nc1 | 19.5% (active) |
| COC(=O)[C@]12C[C@H](CC(=O)N3CCN(C(=O)C4CC4)CC3)C(=O)N(CCC3=CCCCC3)C1=C[C@H](C(C)C)O[C@@H]2C1CC1 | 1.54% (inactive) |
| Cc1ccc2nc(-c3ccc(Br)cc3)cn2c1 | -6.8% (inactive) |
| CN(Cc1nc2ccc(F)cc2[nH]1)Cc1nc(CC2CC2)no1 | -0.98% (inactive) |
| O=C(Nc1ccccc1C(=O)NCCCn1ccnc1)c1ccc(Cl)cc1Cl | -1.62% (inactive) |
| Cc1csc2nc(COC(=O)c3cccc(N(C)C)c3)cc(=O)n12 | 1.98% (inactive) |
| O=S1(=O)c2c(cccc2N2CC[C@H](O)C2)O[C@@H]2CCN1C2 | -2.37% (inactive) |
| O=Cc1cn(-c2ccccc2)nc1-c1ccccn1 | -0.68% (inactive) |
| C=CC[C@]12C[C@@]3(O[C@H](c4ccc(C(F)(F)F)cc4)N=C3C[C@H](c3ccc(OC)cc3)[C@H]1C)N(C1CCN(Cc3ccccc3)CC1)C2=O | 0.9% (inactive) |
| COc1cccc(CNC(=O)[C@H]2CCCN2C(=O)[C@H]2CCCN2C(=O)C2CCCCC2)c1 | -1.24% (inactive) |
| CCOC(=O)CNC(=O)N(C)[C@H]1C[C@H]2c3[nH]c4c(-c5ccc6c(c5)OCO6)cccc4c3CCN2C(=O)[C@H]1[C@H](C)O | -1.8% (inactive) |
| CCN(C(=O)CSc1cccc[n+]1[O-])c1ccccc1 | -0.46% (inactive) |
| COc1cc(SC)ccc1C(=O)Nc1cc(C)ccn1 | 15.5% (active) |

| SMILES | activation |
| --- | --- |
| O=C(Nn1c(SCc2ccc([N+](=O)[O-])cc2)nc2ccccc2c1=O)c1ccc(F)cc1 | 16.4% (active) |
| COc1ccc(C(=O)NC2CC(C)(C)Cc3c2cnn3-c2ccccc2)c(OC)c1 (stereo not drawn) | -4.18% (inactive) |
| Cc1ccc(NC(=O)CC2C(=O)N(Cc3ccccc3)C(=S)N2NC(=O)c2cccc(F)c2)c(C)c1 (stereo not drawn) | -3.58% (inactive) |
| CN(c1ccccc1)S(=O)(=O)c1ccc(C(=O)NCCc2ccccc2)cc1 | 4.14% (inactive) |
| O=C(NC1CCCCCC1)C1CCN(C(=O)c2ccc(Cl)cc2)CC1 | -2.28% (inactive) |
| COc1ccc(N(CC(=O)NCc2ccc(F)cc2)C(=O)CCC(=O)Nc2nccs2)cc1 | 1.39% (inactive) |
| COc1ccc(Cn2ccc3ccc(-c4ccc5ccn(Cc6ccccc6C)c5c4)cc32)cc1 | 8.22% (inactive) |
| CCOC(=O)C1CCN(C(=O)c2ccccc2N(C)S(=O)(=O)c2ccccc2)CC1 | 0.69% (inactive) |
| COC(=O)[C@]1(C#N)CC(=O)N(CC2CCCCC2)[C@@H]1c1ccccc1 | 1.35% (inactive) |
| Cc1ccc(Nc2nc(-c3ccc(O)cc3O)cs2)nc1 | 11% (active) |
| FC(F)(F)c1cccc(-c2cc3ccccc3nc2N2CCCC2)c1 | -1.35% (inactive) |
| CCc1ccc(NC(=O)Cn2nnc(C(=O)NCc3ccc4c(c3)OCO4)c2N)cc1 | -0.22% (inactive) |
| O=C(C1CCN(S(=O)(=O)c2ccccc2)CC1)N1CCN(C2CCCCC2)CC1 | -4.1% (inactive) |
| Oc1cccc2ccc(/C=C/c3ccc(Br)s3)nc12 | 20.9% (active) |
| O=C(NCc1ccccc1)[C@H]1CCCN1C(=O)[C@H]1CCCN1C(=O)c1cc(F)cc(F)c1 | -0.18% (inactive) |
| CC(C)(C)c1ccc(/C=C/C(=O)NCCCn2ccnc2)cc1 | 3.86% (inactive) |
| CN(C)/C=C(\C#N)C(=O)c1cccnc1Oc1cccc(F)c1 | -0.67% (inactive) |
| CN(C(N)=NC(=O)/C=C/c1ccccc1)C(C#Cc1ccccc1)Cc1ccccc1 (stereo not drawn) | 2.81% (inactive) |
